# Hits are enriched below; roughly 2.9% of the tested compounds scored in any of these assays.
# MmCpn inh: Inhibitors of TCP-1 ring complex (TRiC) of Methanococcus maripaludis (MmCpn): qHTS. Chaperonin Mm-Cpn (Methanococcus maripaludis). purified Mm-Cpn ATPase, ADP Transcreener TR-FRET. Potency, µM (series often up to 76.9 µM), for the others: at the highest dose activity, negative = inhibition, usual class: inhibitors. 330,000 compounds, 0.031% hits; active = well fitted inhibition curve with a large enough effect; inconclusive = small, poorly fitted or top-dose-only effect; note: potency is the fitted concentration of half-maximal effect; % is set by controls: 0 for no effect and ±100 for the full control effect; nearly all actives have a fitted effect of over 80% in size
#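 Inhibition of chaperonin ATP hydrolysis is measured as reduced ADP production, detected by competitive TR-FRET in which signal falls with ADP. Final enzyme 25 nM and ATP 10 uM, reacted 30 min at 37°C.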
# DRD3 agonist: qHTS of D3 Dopamine Receptor Agonist: qHTS. D(3) dopamine receptor (Homo sapiens), P35462. D3R DiscoveRx beta-arrestin cells, luminescence, 90 min. max activation, %. 410,000 compounds, 0.58% hits. AID 652048, 2013; in the data active = max activation above about 30%; note: 0% is about no effect
#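 Agonist-mode cell screen: cells plated at 1500/well and incubated overnight at 37 °C, then exposed to library compounds for 90 min at 37 °C. Detection reagent was added for 30–60 min at room temperature, and luminescence was read.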
# Rango dissoc inh: qHTS Assay for Inhibitors of RanGTP induced Rango (Ran-regulated importin-beta cargo) - Importin beta complex dissociation; Biochemical FRET Rango-importin beta, RanGTP-induced dissociation; Potency, µM (highest dose often 46.1 µM), for inactives: top-dose activity change, negative = inhibition; 340,000 compounds, 0.071% hits; note: potency is the fitted concentration of half-maximal effect; % of control where 0% means no effect; nearly all actives have a fitted effect of over 45% in size
#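 Quantitative HTS using a FRET biosensor: 0.1 uM Rango, 0.25 uM importin beta, 0.6 uM Ran, 2 mM GTP, 0.2 uM RCC1 final, PBS with DTT, Tween-20 and BSA. Post-read taken 45 min after Ran addition.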
# DRD3 antagonist: qHTS of D3 Dopamine Receptor Antagonist: qHTS | 360,000 compounds, 2.5% hits | max response, negative = inhibition, % | D(3) dopamine receptor (Homo sapiens), P35462 | D3R cells, DiscoveRx beta-arrestin luminescence, antagonist mode; stronger effect = lower value; in the data active = max response below about -50%; inconclusive = no clear call, values can overlap the other calls; note: % is set by controls: 0 for no effect and ±100 for the full control effect
#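 Cells plated overnight at 1500 cells/well, then exposed to library compounds with dopamine controls for 90 minutes at 37 degrees C. DiscoveRx reagent added for 30–60 minutes at room temperature; luminescence read, quantitative HTS format.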
# PTAP TSG101 blk: qHTS Assay for Iinhibitors of HIV-1 Budding by Blocking the Interaction of PTAP/TSG101. Tumor susceptibility gene 101 protein (Homo sapiens), Q99816. Fluorescence polarization, FITC-PTAP peptide / Tsg101 binding. Potency, µM (series often up to 115 µM), without a hit: at the highest dose activity change, negative = inhibition, usual class: inhibitors. 340,000 tested, under 10 active. AID 493005, 2010; active = well fitted inhibition curve with a large enough effect in the main read-out, with a control signal flat, not every such curve was filed as active; inconclusive = small, poorly fitted or top-dose-only effect, or effect the other way, or a change in a side signal; inactive = no such curve, though single readings can be large or run the other way; note: potency is the fitted concentration of half-maximal effect; % of control where 0% means no effect
#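 FP read-out: FITC-PTAP peptide, 50 nM final, binding Tsg101 binding domain, 10 uM final; 20 min, r.t.; 10 mM HEPES pH 7.5, 0.15 M NaCl, 0.01% Tween 20, 3 mM EDTA, 0.1 mM TCEP.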
# Rango complex inh: qHTS Assay for Inhibitors of Rango (Ran-regulated importin-beta cargo) - Importin beta complex formation. Potency, µM (top dose mostly 92.2 µM), without a hit: at the top dose inhibition of complex formation. Importin subunit beta-1 (Homo sapiens), Q14974. 340,000 compounds, 0.031% hits. Rango CFP/YFP FRET sensor + importin beta, 45 min;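 note: potency is the fitted concentration of half-maximal effect; 0% = DMSO wells and 100% = buffer wells lacking importin beta; nearly all actives have a fitted effect of over 15% in size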
# Target sequence (Q14974 whole entry, looked up): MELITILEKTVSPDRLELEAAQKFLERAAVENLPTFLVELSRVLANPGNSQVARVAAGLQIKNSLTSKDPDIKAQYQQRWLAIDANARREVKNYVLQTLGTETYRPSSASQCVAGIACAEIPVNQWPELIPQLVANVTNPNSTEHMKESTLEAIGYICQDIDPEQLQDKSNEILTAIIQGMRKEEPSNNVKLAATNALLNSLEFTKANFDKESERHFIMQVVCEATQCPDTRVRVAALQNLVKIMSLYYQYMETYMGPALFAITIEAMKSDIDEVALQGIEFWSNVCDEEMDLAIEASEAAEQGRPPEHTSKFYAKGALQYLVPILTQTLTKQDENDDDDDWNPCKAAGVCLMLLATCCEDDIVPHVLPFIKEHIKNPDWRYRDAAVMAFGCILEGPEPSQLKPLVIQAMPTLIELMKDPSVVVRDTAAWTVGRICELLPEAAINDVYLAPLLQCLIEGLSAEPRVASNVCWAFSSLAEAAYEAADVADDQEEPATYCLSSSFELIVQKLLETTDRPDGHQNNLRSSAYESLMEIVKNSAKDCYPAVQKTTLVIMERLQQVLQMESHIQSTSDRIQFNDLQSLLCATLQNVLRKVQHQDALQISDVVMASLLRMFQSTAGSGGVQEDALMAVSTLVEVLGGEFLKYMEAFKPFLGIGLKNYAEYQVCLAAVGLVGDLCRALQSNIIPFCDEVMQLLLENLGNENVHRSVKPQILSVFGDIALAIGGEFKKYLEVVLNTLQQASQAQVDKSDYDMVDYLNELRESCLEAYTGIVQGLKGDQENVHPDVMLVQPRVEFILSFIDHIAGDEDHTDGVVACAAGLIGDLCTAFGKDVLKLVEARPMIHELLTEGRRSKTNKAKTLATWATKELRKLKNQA
#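 FRET biosensor Rango (snurportin 1 IBB between N-terminal EYFP and C-terminal Cerulean), 50 nM in PBS/1 mM DTT/0.02% Tween-20/0.1% BSA, preincubated 5 min RT with compound; 0.125 microM importin beta added, 45 min RT, CFP/YFP FRET ratio read.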
# The depositor's hits bear a star; ? = inconclusive; . = no result shown; [ ] = dose if it differs, or a comment. Unless noted, calls come from the whole dose curve.
SMILES,MmCpn inh,DRD3 agonist,Rango dissoc inh,DRD3 antagonist,PTAP TSG101 blk,Rango complex inh
CCOc1ccc(C(=O)c2cn(CC(=O)Nc3ccc(C)c(C)c3)c3ccc(OCC)cc3c2=O)cc1,.,3.6,.,.,.,.
C=CCn1c(C(C)NC(=O)C(C)(C)C)nc2ccccc21 (stereo not given),-1.4%,16.5,1.7%,-52.0*,-4.3%,1.3%
COc1ccccc1-c1cnnc(N/N=C/c2ccc(-c3cccc(Br)c3)o2)n1,1.1%,56.6*,0.7%,18.9,-10.2%,7.2%
COCCN1C(=O)c2ccccc2C(C(=O)NCCN(C)C)C1c1ccc(F)cc1 (stereo not given),-1.9%,-10.5,10.7%,-63.2*,-0.4%,-0.3%
COCC(=O)N1CCCC(C(=O)c2ccc3c4c(cccc24)CC3)C1 (stereo not given),-0.2%,-7.2,-3.0%,14.3,-3.5%,-0.5%
Cc1cc(C)nc(N/N=C/C2=C(O)CC(c3ccc(F)cc3)CC2=O)n1 (stereo not given),1.6%,-25.6,3.0%,-121.4*,-1.2%,-0.2%
CCc1cccc(C)c1NC(=O)c1cc2ccccc2o1,.,-12.0,.,.,.,.
CC(=O)Nc1cc(C(=O)N2CCCC2)ccc1Sc1ccc(Cl)cc1,-4.3%,63.1*,-3.6%,57.9,-10.3%,0.4%
CC(=O)Nc1ccccc1OCc1cc(=O)n2c3c(sc2n1)CCCC3,.,60.0*,.,.,.,.
O=C(Nc1cc2c3c(c1)CC(=O)N3CCC2)C1CC1,3.1%,12.2,4.2%,2.5,-1.7%,-0.3%
COc1ccc(OCC(=O)Nc2cc(-c3nn(C)c(=O)c4ccccc34)ccc2OC)cc1,-6.9%,4.4,-6.6%,-62.5*,-6.2%,-2.4%
CC1=C(c2ccc(C)cc2)S(=O)(=O)N(Cc2ccc(C(=O)Nc3ccc(C)c(F)c3)cc2)C1=O,.,-10.8,.,.,.,.
c1ccc(-n2ncc3c(N4CCN(CCOc5cccc6ccccc56)CC4)ncnc32)cc1,1.1%,40.4*,9.6%,-10.2,-4.0%,-5.6%
COCCCNC(=O)Cn1c(=O)n(-c2ccc(C)c(C)c2)c(=O)c2c3c(sc21)CCCCC3,.,7.4,.,.,.,.
CC(C)Cn1c(CNC(=O)c2ccccc2)nc2ccccc21,-1.4%,10.8,17.9%,-55.6*,-10.4%,-1.2%
Cc1ccc(C(=O)NC(C#N)=C(Cl)Cl)cc1,-1.8%,-7.5,-13.7%,-61.1*,-1.7%,-3.3%
CCCc1nn2c(=O)cc(COC(=O)c3cccc(NC(=O)c4cccs4)c3)nc2s1,.,-8.6,.,.,.,.
CCc1ccc(NC(=O)CN(c2cccc(C)c2)S(C)(=O)=O)cc1,0.8%,34.0*,-3.2%,8.0,1.6%,-2.3%
COc1cc(O)c(C(CCN2CCN(c3ccccc3)CC2)c2ccc(N(C)C)cc2)c(OC)c1 (stereo not given),0.5%,-67.3,3.9%,0.0,.,-1.2%
O=C(c1cnn2c(C(F)F)cc(-c3ccccc3)nc12)N1CCN(Cc2ccc3c(c2)OCO3)CC1,-2.3%,-12.5,-6.0%,-74.5*,-0.7%,?
